Results filed as inconclusive are left out. Where a call stands in place of a potency, no number is given. Activity calls are given as the source filed them. Calls follow the shape of the dose curve; as a rule, active = well fitted curve in the direction sought with a large enough effect; inconclusive = small, poorly fitted or top-dose-only effect, or another doubt; inactive = no such curve, though single readings can be large; an effect the other way counts as inactive or inconclusive.
System: Tov-21-G
Assay: Primary qHTS to identify gynecologic anti-cancer compounds using libraries of approved drugs and bioactive compounds (AID 1345084); also: nearly all actives have a fitted effect of over 55% in size
Conditions: Gynecologic cancer cell panel viability, ATPlite luminescence, 48 h; series mostly up to 57.5 µM
Summary of the method: (§1)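 Cytotoxicity screen measuring ATP content by luciferase luminescence. Each compound is applied at five concentrations for 48 h at 37 C with 5% CO2.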
Potency is read from the fitted curve at half-maximal effect.

SMILES	Potency
O=[N+]([O-])c1cc([N+](=O)[O-])c2ccccc2c1	inactive
Nc1ccc(Sc2ccc(N)cc2)cc1	inactive
CCCCCCCCCCCCCCCC[N+](C)(C)C	7.94 µM (active)
CCC1(CCC(C)C)C(=O)NC(=O)NC1=O	inactive
CCO/N=C(\CC)C1=C(O)CC(c2c(C)cc(C)cc2C)CC1=O (stereo not drawn)	inactive
O=[N+]([O-])c1c2ccccc2cc2ccccc12	inactive
O=C(O)C(Cl)Cl	inactive
COc1ccc(C(c2ccc(OC)cc2)C(Cl)(Cl)Cl)cc1	inactive
O=C(O)c1cc(Oc2ccc(C(F)(F)F)cc2Cl)ccc1[N+](=O)[O-]	inactive
CCOCCOC(C)=O	inactive
O=C(O)CNC(=O)c1c(O)c2ccccc2n(Cc2ccccc2)c1=O	inactive

System: Tov112D
Assay: as above
Conditions: Gynecologic cancer cell panel viability, ATPlite luminescence, 48 h; series mostly up to 57.5 µM
Summary of the method: as §1

SMILES	Potency
O=[N+]([O-])c1cc([N+](=O)[O-])c2ccccc2c1	inactive
Nc1ccc(Sc2ccc(N)cc2)cc1	inactive
O=c1[nH]c2ccc(Cl)cc2c(N[C@@H]2CN3CCC2CC3)c1-c1nc2ccccc2[nH]1	25.1 µM (active)
CCC1(CCC(C)C)C(=O)NC(=O)NC1=O	inactive
CCO/N=C(\CC)C1=C(O)CC(c2c(C)cc(C)cc2C)CC1=O (stereo not drawn)	inactive
CC(C)[C@]12O[C@H]1[C@@H]1O[C@]13[C@]1(O[C@H]1C[C@H]1C4=C(CC[C@@]13C)C(=O)OC4)[C@@H]2O	0.1 µM (active)
CC1(N2CCC(n3c([C@@H]4CCCNC4)nc4ccccc43)CC2)CCCCCCC1	22.4 µM (active)
CCNC(=O)C[C@@H]1N=C(c2ccc(Cl)cc2)c2cc(OC)ccc2-n2c(C)nnc21	inactive
O=[N+]([O-])c1c2ccccc2cc2ccccc12	inactive
S=C(SSC(=S)N1CCCCC1)N1CCCCC1	14.1 µM (active)
O=C(O)C(Cl)Cl	inactive
COc1ccc(C(c2ccc(OC)cc2)C(Cl)(Cl)Cl)cc1	inactive
O=C(O)c1cc(Oc2ccc(C(F)(F)F)cc2Cl)ccc1[N+](=O)[O-]	inactive
CCOCCOC(C)=O	inactive
C/C=C(/C)C(=O)O[C@H]1C(C)=C2[C@H]([C@@H]1OC(=O)CCCCCCC)[C@@](C)(OC(C)=O)C[C@H](OC(=O)CCC)[C@@]1(O)[C@H]2OC(=O)[C@@]1(C)O	0.501 µM (active)
O=C(O)CNC(=O)c1c(O)c2ccccc2n(Cc2ccccc2)c1=O	inactive

System: not listed separately
Assay: Drug repurposing screens with cells derived from glioblastoma tumor samples (AID 1345199); also: nearly all actives have a fitted effect of over 40% in size
Conditions: GBM patient neurospheres viability, ATP luminescence, 48 h; Potency: tumour line A unless noted; series mostly up to 45.9 µM
Summary of the method: (§2)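 Four patient lines of CD133+ GBM neurospheres were screened at several concentrations; hits were retested in those lines plus three slower-growing GBM lines, using 48-hour treatment and ATP-based viability.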

SMILES	Potency
CCCCc1ccc(C(=O)O)nc1	inactive
c1ccc(C2(c3ccccc3)CC2C2=NCCN2)cc1 (stereo not drawn)	inactive
O=[N+]([O-])c1cc([N+](=O)[O-])c2ccccc2c1	inactive
CCCN1CCC[C@H](c2cccc(O)c2)C1	inactive
C[C@]12N[C@H](Cc3ccccc31)c1ccccc12	inactive
NC(=O)CN1CC(O)CC1=O (stereo not drawn)	inactive
Nc1ccc(N=Nc2ccccc2)cc1	inactive
CCC1(CCC(C)C)C(=O)NC(=O)NC1=O	inactive
CCO/N=C(\CC)C1=C(O)CC(c2c(C)cc(C)cc2C)CC1=O (stereo not drawn)	inactive
C[N+](C)(C)CC(=O)O	inactive
NC1=NC(=O)N2CC12 (stereo not drawn)	inactive
CN(C)[C@@H]1C(=O)C(C(N)=O)=C(O)[C@@]2(O)C(=O)C3=C(O)c4c(O)cccc4[C@@](C)(O)[C@H]3[C@H](O)[C@@H]12	inactive
S=C(SSC(=S)N1CCCCC1)N1CCCCC1	inactive
O=C(O)C(Cl)Cl	inactive
O=C(O)c1cc(Oc2ccc(C(F)(F)F)cc2Cl)ccc1[N+](=O)[O-]	inactive
CCOCCOC(C)=O	inactive

System: astro
Assay: as above
Conditions: viability, ATP luminescence, 48 h; series mostly up to 45.9 µM
Summary of the method: as §2

SMILES	Potency
C[C@]12CCC(=O)C(O)=C1CC[C@@H]1[C@H]3CCC(=O)[C@@]3(C)CC[C@@H]12	inactive
CCCCc1ccc(C(=O)O)nc1	inactive
CCCN(CCC)c1c([N+](=O)[O-])cc(S(N)(=O)=O)cc1[N+](=O)[O-]	31.6 µM (active)
C[C@@H]1[C@H](O)[C@@H](C)C=CC=CCCC=CC=CC=CC=C[C@H](O[C@H]2O[C@@H](C)[C@H](O)[C@@H](N)[C@@H]2O)CC2O[C@](O)(C[C@@H](O)[C@H](O)CC[C@@H](O)C[C@@H](O)C[C@@H](O)CC(=O)O[C@H]1C)C[C@H](O)[C@H]2C(=O)O	inactive
c1ccc(C2(c3ccccc3)CC2C2=NCCN2)cc1 (stereo not drawn)	inactive
Nc1ccc(Sc2ccc(N)cc2)cc1	inactive
CCCN1CCC[C@H](c2cccc(O)c2)C1	inactive
CCCCCCCCCCCCCCCC[N+](C)(C)C	11.2 µM (active)
C[C@]12N[C@H](Cc3ccccc31)c1ccccc12	inactive
NC(=O)CN1CC(O)CC1=O (stereo not drawn)	inactive
CCC1(CCC(C)C)C(=O)NC(=O)NC1=O	inactive
CCO/N=C(\CC)C1=C(O)CC(c2c(C)cc(C)cc2C)CC1=O (stereo not drawn)	inactive
CO/C=C(/C(=O)OC)c1ccccc1Oc1cc(Oc2ccccc2C#N)ncn1	14.1 µM (active)
C[N+](C)(C)CC(=O)O	inactive
NC1=NC(=O)N2CC12 (stereo not drawn)	inactive
O=[N+]([O-])c1c2ccccc2cc2ccccc12	inactive
CN(C)[C@@H]1C(=O)C(C(N)=O)=C(O)[C@@]2(O)C(=O)C3=C(O)c4c(O)cccc4[C@@](C)(O)[C@H]3[C@H](O)[C@@H]12	inactive
S=C(SSC(=S)N1CCCCC1)N1CCCCC1	inactive
O=C(O)C(Cl)Cl	inactive
CN[C@@H]1C[C@@H](c2ccc(Cl)c(Cl)c2)c2ccccc21	20 µM (active)
C[C@]12CC[C@@H]3[C@@H](CCC4=CC(=O)CC[C@@H]43)[C@@H]1CC[C@@H]2OC(=O)CCc1ccccc1	inactive
O=C(O)c1cc(Oc2ccc(C(F)(F)F)cc2Cl)ccc1[N+](=O)[O-]	inactive
CCOCCOC(C)=O	inactive
CC(C)NC(C)Cc1ccc(I)cc1 (stereo not drawn)	inactive
CC(C)Oc1cccc(NC(=O)c2ccccc2C(F)(F)F)c1	inactive

Reference: PubChem BioAssay (NCATS)
